About 530 (0.13%) of roughly 410,000 compounds were called active. Where a call stands in place of a potency, no number is given. Not shown: some 5% with an inconclusive outcome. Calls follow the shape of the dose curve; as a rule, active = well fitted inhibition curve with a large enough effect; inconclusive = small, poorly fitted or top-dose-only effect, or another doubt; inactive = no such curve, though single readings can be large or run the other way. This excerpt belongs to a sample that is enriched for actives.
Assay: qHTS of GLP-1 Receptor Inverse Agonists: Cytotox Screen;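 also: loss of luciferase light is scored as toxicity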
Conditions: HEK293 cAMP-luciferase reporter cells, luminescence, 24 h; series mostly up to 38.3 µM
From the text: The overall goal of this project was to develop a novel assay for discovering small molecule ligands for class B1 G protein-coupled receptors (GPCRs). Very few agonists (or inverse agonists) with generally weak activity for this entire group of physiologically important receptors are known to date. To establish proof-of-principle that this critical bottleneck can be overcome with a suitable screening approach, our studies focused on the class B1 receptor for glucagon-like peptide-1 (GLP-1R), a potential therapeutic target for diabetes and neurodegenerative disease.
The assay was developed using a cell-based functional readout. Toward this goal, stably transfected HEK293 cell clones were established that co-express (i) a cAMP-responsive luciferase reporter gene, and (ii) constitutively active GLP-1R that upon ligand interaction inhibit (inverse agonists) the luciferase activity. In addition, two control cell lines were developed: (i) one that express only the cAMP-responsive reporter gene to enable initial exclusion of GLP-1R independent effects of candidate probes; and (ii) one with the reported gene cloned with another constitutively active orphan receptor GPR119 to enable exclusion of GLP-1R independent inhibitor effects of candidate inverse agonists.
To that end, this assay was optimized for 1536-well format and screened against the MLSMR. Then the same collection was run in this cytotoxicity assay where inhibition was the undesired outcome.
NIH Molecular Libraries Probe Production Network [MLPCN]
NIH Chemical Genomics Center [NCGC]
PI Name: Martin Beinborn, Tufts Medical Center
Six ul of cell suspension (200 cells/uL in DMEM + 10% Nu serum + 1% pen-strep) is dispensed in a white solid 1536-well plate. The plates are incubated for 12 hours at 37 deg C at 5% CO2 followed by addition of 23 nL compounds. After 24 hr incubation at 37 deg C and 5% CO2, 3 uL of luciferase assay detection reagent is added. A luminescence read is obtained on the PerkinElmer Viewlux after 12 min incubation at room temperature.
Potency is read from the fitted curve at half-maximal effect.

Structure (SMILES) | Potency
O=C(c1cc(S(=O)(=O)N2CCOCC2)ccc1F)N1CCC2(CC1)OCCO2 | inactive
CCN(CC)CCCC(C)n1c2nc(=O)[nH]c(=O)c-2nc2cc(Cl)ccc21 (stereo not given) | inactive
CCC1(CC(C)c2ccccc2)C(=O)NC(=O)NC1=O (stereo not given) | inactive
CC(C)c1ccc(C=NNc2ccc([N+](=O)[O-])cn2)cc1 | inactive
Cc1cccc(Cn2cccc(C(=O)Nc3ccc4c(c3)OCCO4)c2=O)c1 | inactive
O=C(Nc1ccc(Cl)cn1)Nc1cccs1 | inactive
C=CCC[C@@H](Cc1ccc(F)cc1)C(=O)OC[C@H](Cc1c[nH]c2ccccc12)NC(=O)[C@@H](CC=C)CC(=O)N(CCO)Cc1ccccc1 | inactive
Nc1ccc(-c2sc(N)nc2-c2ccccc2)cc1 | inactive
O=C(Nc1nnc(-c2ccccc2)o1)c1cccc(S(=O)(=O)N2CCOCC2)c1 | 10 µM (active)
Cc1cc(C)c2c(c1)cc(C)c1nnc(SCC(=O)Nc3cc(C)on3)n12 | 10 µM (active)
O=C(Nc1ccc(OC(F)(F)F)cc1)c1ccc2c(c1)no[n+]2[O-] | 11.2 µM (active)
c1cc2c(c(NC3=NCCCS3)c1)CCCC2 | inactive
NC(=O)c1sc2nc3c(c(-c4ccccc4)c2c1N)CCC3 | inactive
Cc1nnc(NC(=O)c2cccn(Cc3cccc(F)c3)c2=O)s1 | inactive
COc1ccccc1OC(=O)c1ccc(C)c(S(=O)(=O)N2CCOCC2)c1 | inactive
NS(=O)(=O)c1ccc(NC(=O)COC(=O)c2c3c(nc4ccccc24)/C(=C\c2ccc4c(c2)OCO4)CCC3)cc1 | inactive
Cc1ccc(NC(=O)N(Cc2ccc3c(c2)OCO3)C2CCN(Cc3ccccc3)CC2)cc1F | inactive
COc1cccc2sc3cc(NCC[C@@H]4CCCN4C)ccc3c(=O)c12 | inactive
CCc1ccc(OCC(=O)N2CCN(CC(=O)Nc3ccccc3Cl)CC2)cc1 | inactive
COc1ccc(-c2nc3cnccn3c2NC2CCCCC2)cc1-c1cccc(Cl)c1 | inactive
CCOC(=O)[C@]12Cc3cc(OC)ccc3[C@H]1N(C(C)C)C(=O)c1ccccc12 | inactive
COc1ccc(CS(=O)/C(Cl)=C(/Cl)C(=O)Nc2ccc(OC)nc2)cc1 (stereo not given) | 3.98 µM (active)
C=CC(=O)Nc1ccc(Nc2ccnc(Nc3ccc(N4CCN(C)CC4)cc3)n2)cc1 | 10 µM (active)
CCOc1ccc2nc(Nc3nc4ccc(NC(C)=O)cc4s3)sc2c1 | inactive
O=C1N[C@H](Cc2c[nH]c3ccccc23)COC(=O)[C@H](Cc2ccc(F)cc2)C/C=C\C[C@H]1CC(=O)N(CCO)Cc1ccccc1 | inactive

From PubChem BioAssay AID624418 (National Center for Advancing Translational Sciences (NCATS), 2012)
